The nature of test [1]: qHTS assay for small molecule agonists of the antioxidant response element (ARE) signaling pathway (AID 651741; active = well fitted activation curve with a large enough effect in the signal ratio; the % refers to the signal ratio; note: potency is the fitted concentration of half-maximal effect; for activation: % of control where 0% means no effect). The essentials:
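Beta-lactamase reporter expression driven by the antioxidant response element in HepG2 cells was detected by fluorescence with LiveBLAzer B/G FRET substrate (2 h, room temperature) following 16 h compound treatment at 37 C.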

Test [2] is described as follows: qHTS assay for small molecule activators of the p53 signaling pathway (AID 651743; active = well fitted activation curve with a large enough effect in the signal ratio, not every such curve was filed as active; the % refers to the signal ratio; note: % of control where 0% means no effect). Particulars: HCT-116 p53RE-bla, beta-lactamase FRET ratio, 16 h; activation: stronger effect = higher value. Put shortly: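 Here HCT-116 cells with an integrated p53-responsive beta-lactamase gene were incubated with compounds (16 hours, 37 C) after a 5-hour plating period; beta-lactamase activity was detected as fluorescence intensity via B/G FRET substrate.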
In general terms: qHTS replaces the single test concentration by a dilution series.

Test [3] is described as follows: qHTS assay for small molecule activators of the nuclear factor-kappa B (NF-kB) signaling pathway (AID 651749; active = well fitted activation curve with a large enough effect in the signal ratio; the % refers to the signal ratio; note: % of control where 0% means no effect). The following applies: NF-kB-bla ME-180 cells, beta-lactamase FRET ratio, 16 h; stronger effect = higher value. Put shortly:
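Beta-lactamase reporter expression, controlled by NF-kB response elements in ME-180 cells, was quantified fluorometrically via FRET disruption; cells at 2,000/well had been incubated with 23 nL test compound for 16 hr.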

For test [4], the target named is Tumor necrosis factor (Homo sapiens) (UniProt P01375). Nature of the test: qHTS assay to identify small molecules that stimulate Tumor Necrosis Factor-alpha (TNF-alpha) secretion (AID 651757; active = well fitted curve in the direction sought with a large enough effect in the signal ratio; the % refers to the signal ratio; note: 0% is about no effect). The essentials:
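Using 3000 THP-1 cells per well, compounds and controls were applied for 17 hrs at 37 C. Detection followed with two labeled anti-TNF-alpha antibodies (cryptate donor, XL665 acceptor) for 3 hr at room temperature, measured by TR-FRET.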

A short description of test [5]: qHTS assay to identify small molecules that stimulate interleukin-8 (IL-8) secretion (AID 651758; active = well fitted activation curve with a large enough effect in the signal ratio; the % refers to the signal ratio; note: 0% is about no effect). Put shortly:
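Quantitative HTS in THP-1 monocytic cells at 2000 cells per well, with 16 hrs compound incubation at 37 C. IL-8 in the medium was then quantified by HTRF immunoassay, read after 1-3 hrs at room temperature.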

Test [6] deals with Peroxisome proliferator-activated receptor alpha (Homo sapiens) (UniProt Q07869). Put plainly: qHTS assay for small molecule agonists of the peroxisome proliferator-activated receptor alpha (PPARalpha) signaling pathway (AID 651778). Note: % of control where 0% means no effect. The following applies: PathHunter PPARalpha complementation, chemiluminescence, 6 h; max response: stronger effect = higher value. Put shortly:
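Cells plated at 2,000/well and held overnight at 37 C, 5% CO2, then compound added by pin tool for 6 hr; after PathHunter detection reagent and 60 min at room temperature, chemiluminescence from enzyme complementation was read.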

The nature of test [7]: Cell Proliferation Assay against the TMD8 Cell Line (AID 651645).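 Note: cells exposed to compound for 48 h before reading.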 The following applies: TMD8 DLBCL cell line proliferation/viability; at 46.1 µM (top of the series) unless noted. The essentials:
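Viability by CellTiter-Glo after 48 h compound exposure of 500 log-phase TMD8 cells per well (RPMI, 5% FBS). Percent activity scaled between DMSO (100%) and 9.2 uM final bortezomib (0%).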

Test [8] can be described thus: qHTS assay for small molecule disruptors of the mitochondrial membrane potential - 5 hr assay (AID 651755; calls by dose curve; note: nearly all actives have a fitted effect of over 40% in size; note: potency is the fitted concentration of half-maximal effect). Put shortly: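 Seed HepG2 overnight, add compound, incubate 5 hr at 37C and 5% CO2, stain 30 min with Mito-MPS, then measure monomer (490/535 nm) and aggregate (540/590 nm) fluorescence.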
In test [9] the target is Nuclear receptor ROR-gamma (Homo sapiens) (UniProt P51449). Nature of the test: qHTS assay for small molecule antagonists of the retinoid-related orphan receptor gamma (ROR-gamma) signaling pathway (AID 651802).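 Note: luciferase reporter luminescence driven by ROR response element; % is set by controls: 0 for no effect and ±100 for the full control effect; nearly all actives have a fitted effect of over 60% in size.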 The essentials: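 Doxycycline-induced reporter activity in engineered CHO cells (TET-inducible ROR, RORE-LUC) was measured by luminescence after 16hr compound exposure at 37C.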

The nature of test [10]: qHTS Assay for Identification of Small Molecule Antagonists for NFkB Signaling Pathway. (AID 624479; calls by dose curve;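 note: pathway stimulated with TNF alpha; potency is the fitted concentration of half-maximal effect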).
Test [11] is described as follows: Cell Proliferation Assay against the TMD8 Cell Line (Caspase readout at 8 hrs) (AID 651713). Note: potency is the fitted concentration of half-maximal effect. The essentials: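 Luminescent caspase 3/7 assay; TMD8 cells, 8 h treatment at 37C, 5% CO2. Normalisation: DMSO 0%, 9.2 uM bortezomib 100%.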
For test [12], the target named is Tyrosine-protein kinase Yes (Homo sapiens) (UniProt P07947). Nature of the test: qHTS for small molecule inhibitors of Yes1 kinase: Primary Screen (AID 686947). Note: potency is the fitted concentration of half-maximal effect; nearly all actives have a fitted effect of over 60% in size. Put shortly:
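In this qHTS format, inhibition is expressed relative to DMSO controls with enzyme (maximum) and without enzyme (minimum). The 60 min room-temperature reaction uses 0.1 mM ATP, with ADP detected by luminescence.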

A short description of test [13]: qHTS assay for small molecule disruptors of the mitochondrial membrane potential - 1 hr assay (AID 651754; calls by dose curve; note: potency is the fitted concentration of half-maximal effect; nearly all actives have a fitted effect of over 35% in size). Put shortly:
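In this qHTS format, a 1 hr compound treatment of HepG2 cells precedes Mito-MPS staining, and membrane potential is judged from aggregate (red) against monomer (green) fluorescence intensity.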

Test [14] can be described thus: qHTS assay for environmental chemicals that activate the Aryl hydrocarbon Receptor (AhR) signaling pathway (AID 651777). Note: % of control where 0% means no effect; nearly all actives have a fitted effect of over 15% in size. Particulars: 1A2-DRE human hepatoma cells, luciferase, 24 h; activation: stronger effect = higher value. Put shortly:
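Stable CYP1A2 promoter/DRE-luciferase human hepatoma line treated 24 hr; One-Glo luminescence, 30 min RT.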

Test [15] is described as follows: Cell Proliferation Assay against the HBL1 Cell Line (AID 651646).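 Note: cells exposed to compound for 48 h before reading.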 The following applies: HBL1 DLBCL cells; at 46.1 µM (top of the series) unless noted. Put shortly: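 After a 48 h incubation of 500 HBL1 cells/well in phenol red-free RPMI plus 5% FBS, relative luciferase units from CellTiter-Glo gave percent activity against DMSO and 9.2 uM bortezomib (final) controls.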

The structures appear in SMILES notation. Where “and” joins values, the source holds several entries; their conditions need not be identical. Identical values can stand only once. Results filed as inconclusive are left out. More than one record can exist for a structure, and the calls need not agree. Calls of active or inactive are those of the source. Unless noted, calls come from the whole dose curve; as a rule, active = well fitted curve in the direction sought with a large enough effect; inconclusive = small, poorly fitted or top-dose-only effect, or another doubt; inactive = no such curve, though single readings can be large; an effect the other way counts as inactive or inconclusive.

Chain of Tumor necrosis factor (Homo sapiens) (P01375 whole entry, looked up): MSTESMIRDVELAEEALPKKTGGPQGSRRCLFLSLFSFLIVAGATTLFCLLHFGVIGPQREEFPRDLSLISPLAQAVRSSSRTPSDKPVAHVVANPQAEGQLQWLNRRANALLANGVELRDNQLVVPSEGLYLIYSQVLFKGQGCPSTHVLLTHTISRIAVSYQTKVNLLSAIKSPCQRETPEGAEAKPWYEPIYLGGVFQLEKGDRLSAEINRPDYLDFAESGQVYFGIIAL
Chain of Nuclear receptor ROR-gamma (Homo sapiens) (P51449 whole entry, looked up): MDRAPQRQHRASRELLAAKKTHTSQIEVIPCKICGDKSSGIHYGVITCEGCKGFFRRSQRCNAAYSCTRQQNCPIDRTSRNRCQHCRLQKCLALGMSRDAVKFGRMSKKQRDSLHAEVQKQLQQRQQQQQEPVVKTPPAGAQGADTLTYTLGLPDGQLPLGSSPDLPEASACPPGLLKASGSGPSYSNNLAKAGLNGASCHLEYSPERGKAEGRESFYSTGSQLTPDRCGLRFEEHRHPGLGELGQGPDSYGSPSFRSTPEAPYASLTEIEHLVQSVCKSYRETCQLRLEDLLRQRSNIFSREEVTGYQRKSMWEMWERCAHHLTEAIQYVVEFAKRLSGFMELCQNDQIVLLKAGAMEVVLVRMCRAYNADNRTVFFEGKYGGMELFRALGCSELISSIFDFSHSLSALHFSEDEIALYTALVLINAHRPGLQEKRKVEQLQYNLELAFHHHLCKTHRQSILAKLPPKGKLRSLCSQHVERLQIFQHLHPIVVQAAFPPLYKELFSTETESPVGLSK
Chain of Peroxisome proliferator-activated receptor alpha (Homo sapiens) (Q07869 whole entry, looked up): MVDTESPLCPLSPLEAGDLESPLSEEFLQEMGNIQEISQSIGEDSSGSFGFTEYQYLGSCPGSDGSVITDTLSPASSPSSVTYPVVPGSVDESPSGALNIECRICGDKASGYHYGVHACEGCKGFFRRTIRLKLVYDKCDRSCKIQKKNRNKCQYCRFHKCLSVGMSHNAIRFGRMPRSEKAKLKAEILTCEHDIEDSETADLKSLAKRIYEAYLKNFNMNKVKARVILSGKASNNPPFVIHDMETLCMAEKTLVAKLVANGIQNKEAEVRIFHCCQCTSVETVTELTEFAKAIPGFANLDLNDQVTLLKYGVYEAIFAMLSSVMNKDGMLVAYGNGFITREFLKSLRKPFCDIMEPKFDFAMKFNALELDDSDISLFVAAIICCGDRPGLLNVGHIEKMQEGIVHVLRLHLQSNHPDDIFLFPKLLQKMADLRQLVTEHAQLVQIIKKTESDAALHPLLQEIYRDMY
Chain of Tyrosine-protein kinase Yes (Homo sapiens) (P07947 whole entry, looked up): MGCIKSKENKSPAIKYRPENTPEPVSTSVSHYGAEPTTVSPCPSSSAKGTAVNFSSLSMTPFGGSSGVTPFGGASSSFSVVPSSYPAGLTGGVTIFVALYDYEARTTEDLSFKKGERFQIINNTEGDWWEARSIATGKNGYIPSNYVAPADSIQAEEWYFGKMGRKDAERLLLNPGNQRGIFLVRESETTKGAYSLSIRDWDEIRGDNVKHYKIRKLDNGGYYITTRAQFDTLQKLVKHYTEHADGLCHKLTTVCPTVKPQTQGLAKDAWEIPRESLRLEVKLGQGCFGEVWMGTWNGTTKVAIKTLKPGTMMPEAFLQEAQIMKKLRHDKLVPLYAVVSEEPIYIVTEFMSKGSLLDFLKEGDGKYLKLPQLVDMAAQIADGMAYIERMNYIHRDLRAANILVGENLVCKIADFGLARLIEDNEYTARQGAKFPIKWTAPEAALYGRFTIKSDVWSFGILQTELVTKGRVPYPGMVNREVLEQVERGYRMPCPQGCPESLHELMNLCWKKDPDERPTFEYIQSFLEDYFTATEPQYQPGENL

`O=C(O)COc1ccccc1`: the Potency entry in test [1] is “inactive”. The activation in [2] was -8.89% (inactive); in [3], -0.0582% (inactive). For the same compound, the outcome in test [4] and in test [5] was inactive. For the same compound, the max response in [6] is -1.23% (inactive).

Turning to `CCCCN1CCC(CNC(=O)c2c3n(c4ccccc24)CCCO3)CC1`, the viability (% of control) in test [7] came to 119%.

As to `[Cl][In]([Cl])[Cl]`, the Potency in test [1] is 29.8 µM (active).

With `O=S(=O)(O)C(F)(F)C(F)(F)C(F)(F)C(F)(F)F`, in test [1], the Potency is 30.6 µM (active) and inactive. Moreover, the activation in test [2] is -0.542% (inactive) and -4.63% (inactive); in test [3] it was -0.249% (inactive) and 0.21% (inactive). In test [6], the max response is 5.33% (inactive) and 1.27% (inactive).

On to `COc1nn(CSP(=S)(OC)OC)c(=O)s1`, for which the Potency entry in test [1] was “inactive”. Further, the activation in [2] is 0.0507% (inactive); in test [3] it was -0.901% (inactive). The max response in [6] is -1.93% (inactive).

Consider `CCCCOC(=O)c1ccccc1C(=O)OCc1ccccc1`, for which the Potency entry in [1], in [8] and in test [9] was “inactive” each time. In addition, the activation was 1.28% (inactive) and 1.63% (inactive) in test [2]; -1.25% (inactive) and 0.0084% (inactive) in test [3]. Further, the call in [4] and in test [5] was inactive. Further, the max response in test [6] is -3.94% (inactive) and -0.0123% (inactive).

With `c1cc(-c2cnn3cc(-c4ccc(OCCN5CCCCC5)cc4)cnc23)ccn1`, the results for the Potency in [10], in [11] and in test [12] were 9.43 µM (active), 23.5 µM (active) and 0.0547 µM (active), respectively.

As for `Nc1ccc(Cl)cc1N`, the Potency in [1] was 4.22 µM (active) and 27.3 µM (active); in [13], 8.41 µM (active); in test [8], 13.3 µM (active). For the same compound, the activation in test [2] was 1.69% (inactive) and 0.406% (inactive); in test [3], 0.983% (inactive) and -0.776% (inactive). In addition, the max response in test [6] was -5.6% (inactive) and -0.828% (inactive). Further, the Potency result in [9] is “inactive”.

As for `Nc1ccc(N=Nc2ccccc2)cc1`, in [1], the Potency is 27.3 µM (active). For the same compound, the activation in test [2] is -2.42% (inactive). The max response in [6] was -2.06% (inactive).

For the compound `COCCn1c2c([n+](Cc3cnccn3)c1C)C(=O)c1ccccc1C2=O`, the Potency in test [10] is 0.0047 µM (active).

With `O=[N+]([O-])c1cc([N+](=O)[O-])c2ccccc2c1`, the Potency was 5.96 µM (active) in test [1] and 33.5 µM (active) in test [13]. Besides, the activation in test [2] is -0.898% (inactive); in test [3], -0.323% (inactive). Moreover, the outcome in test [4] was inactive. For the same compound, the max response in test [6] was -4.32% (inactive). Besides, the Potency entry in test [9] is “inactive”.

On to `CS(=O)(=O)c1ccc(C(=O)C2C(=O)CCCC2=O)c([N+](=O)[O-])c1`, for which, in test [1], the Potency was 54.5 µM (active). Besides, the activation in [2] was -1.94% (inactive); in test [3] it was -0.467% (inactive). Moreover, in test [6], the max response is -3.08% (inactive).

On to `CC(C)(O)C(=O)Nc1ccc([N+](=O)[O-])c(C(F)(F)F)c1`, for which the Potency in test [1] was 66.8 µM (active); in [13] it was 29.8 µM (active); in test [8], 26.6 µM (active). The activation was 4.44% (inactive) in test [2] and -1.15% (inactive) in test [14]. Besides, the max response in [6] is -1.76% (inactive).

For `CCOCCOC(C)=O`, the Potency entry in [1] and in [9] was “inactive” throughout. Also, in [2], the activation is -0.566% (inactive). Further, the compound was classed as inactive in [4]. For the same compound, the max response in test [6] is 0.307% (inactive).

Regarding `C=CC(=O)NCNC(=O)C=C`, in test [1], the Potency was 37.6 µM (active) and 30.6 µM (active). The activation is -3.11% (inactive) and -4.69% (inactive) in test [2]; -0.065% (inactive) and -1.61% (inactive) in test [3]. Also, the result in test [4] and in test [5] was inactive. Also, in test [6], the max response was -3.68% (inactive) and -5.17% (inactive).

For `Nc1nc(-c2nn(Cc3ccccc3F)c3ncccc23)nc(N)c1N1CCOCC1`, in [7], the viability (% of control) was 91.5%. The viability, percent of control in test [15] worked out at 114%.

The record behind these values is PubChem BioAssay (NCATS).
